# Measured values as given in PubChem BioAssay.
# For part of these data: Entries with a potency or affinity are not part of this list. Activity calls are given as the source filed them.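 The calls were made as follows, unless noted: active = primary screen active and over 50% activation in each of two duplicate runs; inactive = the rest.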
# Assays:
# [1] = tested on: TRPC4 beta (transient receptor potential cation channel C4), mouse; assay: activators of mouse TRPC4 channel, confirmation, cell-based, Fluo4 calcium, HEK293 TRPC4beta/mu-opioid, duplicates, 10 µM (AID 2426;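 active = fluorescence ratio normalized to control raised more than 50% in primary screen plus both repeat runs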); settings: Fluo4 calcium fluorescence, at 10 µM; hits give high values
# [2] = tested on: transient receptor potential cation channel C4 beta (TRPC4), mouse; assay: activators of mouse TRPC4 channel, confirmation, cell-based, second round, Fluo4, HEK293 TRPC4beta/mu-opioid, 1 µM (AID 2461); settings: Fluo4 calcium fluorescence, at 1 µM; hits give high values
# [3] = tested on: TRPC4 (transient receptor potential cation channel C4 beta), mouse; assay: positive allosteric modulators of mouse TRPC4, confirmation, cell-based, second round, Fluo-4, HEK293 TRPC4beta/mu-opioid, 1 µM (AID 2554;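 active = primary screen hit whose fluorescence ratio, in both repeats, exceeds the weak agonist control mean by 3 SD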); settings: DAMGO EC20, Fluo-4 calcium flux, at 1 µM; hits give high values
# [4] = tested on: TRPC4 beta (transient receptor potential cation channel C4), mouse; assay: positive allosteric modulators of mouse TRPC4, confirmation, cell-based, Fluo-4, HEK293 TRPC4beta/mu-opioid (AID 2555;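 active = primary screen hit whose calcium fluorescence ratio, in both repeats, exceeds the weak agonist control mean by 3 SD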); settings: DAMGO EC20, Fluo-4 calcium flux, at 10 µM; hits give high values
# [5] = target: Short transient receptor potential channel 4 (Mus musculus) (UniProt Q9QUQ5); assay: inhibitors of mouse TRPC4 channel, confirmation, cell-based, Fluo4, HEK293 TRPC4beta/mu-opioid (AID 2636;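 active = calcium signal cut by more than 3 SD below the full-agonist control yet still positive, in both repeats and the earlier primary screen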); settings: DAMGO, Fluo4 calcium flux, at 10 µM; hits give high values
# Sequence of Short transient receptor potential channel 4 (Mus musculus) (Q9QUQ5 whole entry, looked up): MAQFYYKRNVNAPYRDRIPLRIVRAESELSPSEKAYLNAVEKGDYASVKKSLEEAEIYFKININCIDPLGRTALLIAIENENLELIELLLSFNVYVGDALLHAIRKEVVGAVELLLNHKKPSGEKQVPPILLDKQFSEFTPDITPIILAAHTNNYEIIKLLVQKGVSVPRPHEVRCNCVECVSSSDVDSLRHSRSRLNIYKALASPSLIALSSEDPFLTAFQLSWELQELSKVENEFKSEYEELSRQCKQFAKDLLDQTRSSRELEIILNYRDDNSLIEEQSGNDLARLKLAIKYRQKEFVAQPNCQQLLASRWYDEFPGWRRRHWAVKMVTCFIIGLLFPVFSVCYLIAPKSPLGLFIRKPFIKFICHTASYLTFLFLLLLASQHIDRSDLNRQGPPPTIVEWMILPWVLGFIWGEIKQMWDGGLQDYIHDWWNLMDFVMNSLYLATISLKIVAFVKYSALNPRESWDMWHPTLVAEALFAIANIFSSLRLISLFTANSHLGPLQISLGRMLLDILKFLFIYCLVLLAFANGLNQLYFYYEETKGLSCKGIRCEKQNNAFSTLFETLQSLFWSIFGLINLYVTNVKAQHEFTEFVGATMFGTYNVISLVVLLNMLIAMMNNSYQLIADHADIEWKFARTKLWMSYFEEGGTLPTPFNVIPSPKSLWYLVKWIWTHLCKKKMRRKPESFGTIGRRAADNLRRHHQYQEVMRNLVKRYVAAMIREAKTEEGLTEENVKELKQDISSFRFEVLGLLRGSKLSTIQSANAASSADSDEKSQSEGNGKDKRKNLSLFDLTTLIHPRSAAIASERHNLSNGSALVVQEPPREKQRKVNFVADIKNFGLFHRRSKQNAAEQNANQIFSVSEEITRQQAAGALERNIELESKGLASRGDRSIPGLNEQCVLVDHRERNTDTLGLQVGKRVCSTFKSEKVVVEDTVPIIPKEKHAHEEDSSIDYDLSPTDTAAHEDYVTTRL
# [6] = target: Short transient receptor potential channel 4 (Mus musculus) (UniProt Q9QUQ5); assay: inhibitors of mouse TRPC4 channel, confirmation, cell-based, second round, Fluo4, HEK293 TRPC4beta/mu-opioid, 1 µM (AID 2637;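 active = calcium signal ratio cut to more than 3 SD under the fully stimulated control mean yet still positive, in both repeats and the primary screen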); settings: Fluo4 calcium flux, DAMGO, at 1 µM; hits give high values
# [7] = target: Short transient receptor potential channel 4 (Mus musculus) (UniProt Q9QUQ5); assay: mouse TRPC4 channel activators, dose response, cell-based, HEK293 TRPC4/mu-opioid, Fluo-4 calcium (AID 434937;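 active = primary screen activator hit with a dose response curve and TRPC4 channel activation at any tested dose; inactive = no activation, no dose response, or not a primary hit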)
# [8] = target: Short transient receptor potential channel 4 (Mus musculus) (UniProt Q9QUQ5); assay: TRPC4 positive allosteric modulators, dose response, cell-based, HEK293 TRPC4/mu-opioid, Fluo-4 calcium, EC20 DAMGO (AID 434941;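 active = earlier screen potentiator hit that boosts the TRPC4 ion channel at some dose, with a dose response; inactive = no potentiation, no dose response, or not a prior hit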;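 also: calcium entry triggered by an EC20 dose of DAMGO at the co-expressed mu-opioid receptor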)
# [9] = target: Short transient receptor potential channel 4 (Mus musculus) (UniProt Q9QUQ5); assay: mouse TRPC4 channel inhibitors, dose response, cell-based, HEK293 TRPC4/mu-opioid, Fluo-4 calcium (AID 434942;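 active = primary screen inhibitor hit that blocks the TRPC4 channel at some tested dose, yielding a dose curve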)
# [10] = target: Short transient receptor potential channel 6 (Mus musculus) (UniProt Q61143); assay: inhibition of mouse TRPC6 channel, confirmation, selectivity assay for TRPC4 inhibitor project, cell-based, HEK293, membrane potential dye, duplicate (AID 434948;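 active = active in primary screen and both duplicates, each dropping signal beyond three positive-control SD with fluorescence still positive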); settings: HEK293 TRPC6, membrane potential dye fluorescence, at 10 µM, stimulated with maximal-effect acetylcholine; hits give high values
# Sequence of Short transient receptor potential channel 6 (Mus musculus) (Q61143 whole entry, looked up): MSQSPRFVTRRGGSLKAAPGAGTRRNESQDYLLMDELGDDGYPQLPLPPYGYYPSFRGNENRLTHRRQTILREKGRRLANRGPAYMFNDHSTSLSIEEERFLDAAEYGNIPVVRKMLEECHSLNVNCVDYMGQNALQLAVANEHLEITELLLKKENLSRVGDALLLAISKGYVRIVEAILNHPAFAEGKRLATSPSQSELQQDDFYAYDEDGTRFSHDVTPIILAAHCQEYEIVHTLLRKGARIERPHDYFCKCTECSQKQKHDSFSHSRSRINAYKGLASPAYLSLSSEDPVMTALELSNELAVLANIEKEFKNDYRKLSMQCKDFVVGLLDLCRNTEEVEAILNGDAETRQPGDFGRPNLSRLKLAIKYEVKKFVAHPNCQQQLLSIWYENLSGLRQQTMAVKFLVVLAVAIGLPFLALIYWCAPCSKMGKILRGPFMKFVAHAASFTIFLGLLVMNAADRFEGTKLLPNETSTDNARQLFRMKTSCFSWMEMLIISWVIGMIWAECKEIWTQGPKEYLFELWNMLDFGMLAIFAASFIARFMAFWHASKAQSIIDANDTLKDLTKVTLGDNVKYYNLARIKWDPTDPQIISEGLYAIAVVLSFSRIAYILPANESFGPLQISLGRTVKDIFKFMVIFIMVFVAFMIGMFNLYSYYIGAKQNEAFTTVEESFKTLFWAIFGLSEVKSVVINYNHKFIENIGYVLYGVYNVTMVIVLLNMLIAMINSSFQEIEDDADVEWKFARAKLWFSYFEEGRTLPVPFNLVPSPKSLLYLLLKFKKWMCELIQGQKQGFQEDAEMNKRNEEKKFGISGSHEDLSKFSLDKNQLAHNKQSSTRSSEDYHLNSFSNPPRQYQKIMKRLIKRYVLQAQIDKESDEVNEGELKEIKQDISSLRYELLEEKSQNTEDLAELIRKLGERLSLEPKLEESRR
# [11] = target: Short transient receptor potential channel 6 (Mus musculus) (UniProt Q61143); assay: activation of mouse TRPC6 channel, confirmation, selectivity assay for TRPC4 activator project, cell-based, HEK293, membrane potential dye, duplicate (AID 434950;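 active = membrane potential signal rise above negative control mean plus 3 SD in both duplicates, also active in the earlier TRPC4 screen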); settings: HEK293 TRPC6, membrane potential fluorescence, at 10 µM; hits give high values
# [12] = target: Short transient receptor potential channel 6 (Mus musculus) (UniProt Q61143); assay: TRPC6 potentiation by TRPC4 potentiator hits, confirmation, selectivity assay for TRPC4 potentiator project, HEK293 cells, membrane potential dye, duplicate (AID 434952;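 active = compound raising the membrane signal above positive-control mean plus 3 SD in both repeats, and a primary screen hit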); settings: HEK293 TRPC6, membrane potential dye fluorescence, at 10 µM, maximal acetylcholine added after compound; hits give high values
# [13] = target: Short transient receptor potential channel 4 (Mus musculus) (UniProt Q9QUQ5); assay: calcium flux activators in TRPC4/5HT1a cells, counter-screen for TRPC4 activator project, cell-based, second counter screen, HEK293 TRPC4/5HT1a, Fluo-4 (AID 434977;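 active = calcium signal rise above buffer-control mean plus 5 SD in both duplicates, and also a hit in the primary screen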); settings: Fluo-4 calcium flux, at 10 µM; hits give high values
# [14] = calcium flux inhibitors in TRPC4/5HT1a cells, confirmation, counter-screen for TRPC4 inhibitor project, cell-based, second counter screen, HEK293 TRPC4/5HT1a, Fluo-4 (AID 434978;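 active = primary screen active whose calcium signal fell more than 3 SD beyond the full-serotonin control mean in both duplicate plates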;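 also: serotonin given first at submaximal then at maximal dose after compound preincubation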); settings: Fluo-4 calcium flux, at 10 µM, serotonin added to trigger calcium flux; hits give high values
# [15] = tested on: TRPC4 (mouse), co-expressed with 5HT1a in HEK293; assay: calcium flux potentiators in TRPC4/5HT1a cells, confirmation, counter-screen for TRPC4 potentiator project, cell-based, second counter screen, HEK293 TRPC4/5HT1a, Fluo-4 (AID 434979;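 active = signal rise over 3 SD above mean of control wells given weak agonist, in both repeats and first screen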); settings: Fluo-4 calcium flux, at 10 µM, serotonin added at its EC20 dose; hits give high values
# [16] = calcium flux activation in mu-opioid HEK293 cells, confirmation, counter-screen for TRPC4 activator project, cell-based, HEK293 mu-opioid receptor line (AID 449723;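 active = hit in primary screen, with calcium signal over 5 SD above buffer well mean in both duplicates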;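 also: counter screen cells carry the mu-opioid receptor alone and lack TRPC4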); settings: Fluo-4 calcium fluorescence, at 10 µM; hits give high values
# [17] = calcium flux enhancement in mu-opioid HEK293 cells, confirmation, counter-screen for TRPC4 allosteric potentiator project, cell-based, HEK293 mu-opioid receptor line (AID 449724;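 active = calcium signal rise more than 3 SD above the low-dose agonist control mean, in both duplicate plates and the primary screen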); settings: Fluo-4 calcium flux, at 10 µM, compound added before EC20 DAMGO stimulus; hits give high values
structure (smiles),measurement,setting,value
CC(C)Oc1cccc(C(=O)NC(=S)Nc2ccc(N3CCN(C)CC3)cc2)c1,outcome,[1],inactive
same,outcome,[2],inactive
same,outcome,[3],inactive
same,outcome,[4],inactive
same,outcome,[5],inactive
same,outcome,[6],inactive
same,outcome,[7],inactive
same,outcome,[8],inactive
same,outcome,[9],inactive
same,outcome,[10],inactive
same,outcome,[11],inactive
same,outcome,[12],inactive
same,outcome,[13],inactive
same,outcome,[14],inactive
same,potentiation,[15],16.6% (active)
same,outcome,[16],inactive
same,outcome,[17],inactive
C=C(C)COc1ccc(-c2nc(N)ncc2-c2ccccc2OC)c(O)c1,outcome,[1],inactive
same,outcome,[2],inactive
same,outcome,[3],inactive
same,outcome,[4],inactive
same,outcome,[5],inactive
same,outcome,[6],inactive
same,outcome,[7],inactive
same,outcome,[8],inactive
same,outcome,[9],inactive
same,outcome,[10],inactive
same,outcome,[11],inactive
same,outcome,[12],inactive
same,outcome,[13],inactive
same,outcome,[14],inactive
same,potentiation,[15],8.86% (active)
same,outcome,[16],inactive
same,outcome,[17],inactive
CN(CCNC(=O)c1ccc(/C=N/O)nc1)Cc1ccccc1,outcome,[1],inactive
same,outcome,[2],inactive
same,potentiation,[3],18% (active)
same,potentiation,[4],8% (active)
same,outcome,[5],inactive
same,outcome,[6],inactive
same,outcome,[7],inactive
same,outcome,[8],inactive
same,outcome,[9],inactive
same,outcome,[10],inactive
same,outcome,[11],inactive
same,outcome,[12],inactive
same,outcome,[13],inactive
same,outcome,[14],inactive
same,potentiation,[15],19.6% (active)
same,outcome,[16],inactive
same,outcome,[17],inactive
CC1CCCCC1NS(=O)(=O)c1ccc(S(=O)(=O)N2CCCC2)cc1 (stereo not given),outcome,[1],inactive
same,outcome,[2],inactive
same,outcome,[3],inactive
same,potentiation,[4],32% (active)
same,outcome,[5],inactive
same,outcome,[6],inactive
same,outcome,[7],inactive
same,outcome,[8],inactive
same,outcome,[9],inactive
same,outcome,[10],inactive
same,outcome,[11],inactive
same,outcome,[12],inactive
same,outcome,[13],inactive
same,outcome,[14],inactive
same,potentiation,[15],11.2% (active)
same,outcome,[16],inactive
same,outcome,[17],inactive
CCSc1nnc([C@H](Cc2c[nH]c3ccccc23)NC(=O)OC(C)(C)C)o1,outcome,[1],inactive
same,outcome,[2],inactive
same,outcome,[3],inactive
same,outcome,[4],inactive
same,outcome,[5],inactive
same,outcome,[6],inactive
same,outcome,[7],inactive
same,outcome,[8],inactive
same,outcome,[9],inactive
same,outcome,[10],inactive
same,outcome,[11],inactive
same,outcome,[12],inactive
same,outcome,[13],inactive
same,outcome,[14],inactive
same,potentiation,[15],13.1% (active)
same,outcome,[16],inactive
same,outcome,[17],inactive
COc1ccc(CCN2CCCC(CN(C)C(=O)c3ccoc3)C2)cc1 (stereo not given),outcome,[1],inactive
same,outcome,[2],inactive
same,outcome,[3],inactive
same,outcome,[4],inactive
same,outcome,[5],inactive
same,outcome,[6],inactive
same,outcome,[7],inactive
same,outcome,[8],inactive
same,outcome,[9],inactive
same,outcome,[10],inactive
same,outcome,[11],inactive
same,outcome,[12],inactive
same,outcome,[13],inactive
same,outcome,[14],inactive
same,potentiation,[15],14.1% (active)
same,outcome,[16],inactive
same,outcome,[17],inactive
CCOC(=O)CCSc1nc(C)cc(C(F)(F)F)c1C#N,outcome,[1],inactive
same,outcome,[2],inactive
same,outcome,[3],inactive
same,outcome,[4],inactive
same,outcome,[5],inactive
same,outcome,[6],inactive
same,outcome,[7],inactive
same,outcome,[8],inactive
same,outcome,[9],inactive
same,outcome,[10],inactive
same,outcome,[11],inactive
same,outcome,[12],inactive
same,outcome,[13],inactive
same,outcome,[14],inactive
same,outcome,[15],inactive
same,outcome,[16],inactive
same,outcome,[17],inactive
O=C(Nc1ncc(Br)s1)C(Cc1ccccc1)n1cccc1 (stereo not given),outcome,[1],inactive
same,outcome,[2],inactive
same,outcome,[3],inactive
same,potentiation,[4],26% (active)
same,outcome,[5],inactive
same,outcome,[6],inactive
same,outcome,[7],inactive
same,outcome,[8],inactive
same,outcome,[9],inactive
same,outcome,[10],inactive
same,outcome,[11],inactive
same,outcome,[12],inactive
same,outcome,[13],inactive
same,outcome,[14],inactive
same,potentiation,[15],7.42% (active)
same,outcome,[16],inactive
same,outcome,[17],inactive
Cc1nnc(Sc2cc(NCCCO)c([N+](=O)[O-])c3nonc23)s1,outcome,[1],inactive
same,outcome,[2],inactive
same,outcome,[3],inactive
same,outcome,[4],inactive
same,inhibition,[5],84% (active)
same,outcome,[6],inactive
same,outcome,[7],inactive
same,outcome,[8],inactive
same,outcome,[9],inactive
same,outcome,[10],inactive
same,outcome,[11],inactive
same,outcome,[12],inactive
same,outcome,[13],inactive
same,outcome,[14],inactive
same,outcome,[15],inactive
same,outcome,[16],inactive
same,outcome,[17],inactive
CCCC(=O)N/C(N)=N/c1nc(C)c2ccccc2n1,outcome,[1],inactive
same,outcome,[2],inactive
same,potentiation,[3],9% (active)
same,outcome,[4],inactive
same,outcome,[5],inactive
same,outcome,[6],inactive
same,outcome,[7],inactive
same,outcome,[8],inactive
same,outcome,[9],inactive
same,outcome,[10],inactive
same,outcome,[11],inactive
same,outcome,[12],inactive
same,outcome,[13],inactive
same,outcome,[14],inactive
same,potentiation,[15],10% (active)
same,outcome,[16],inactive
same,outcome,[17],inactive
O=C(NCCCN1CCN(CCCNC(=O)c2cccc(Cl)c2)CC1)c1cccc(Cl)c1,outcome,[1],inactive
same,outcome,[2],inactive
same,potentiation,[3],22% (active)
same,outcome,[4],inactive
same,outcome,[5],inactive
same,outcome,[6],inactive
same,outcome,[7],inactive
same,outcome,[8],inactive
same,outcome,[9],inactive
same,outcome,[10],inactive
same,outcome,[11],inactive
same,outcome,[12],inactive
same,outcome,[13],inactive
same,outcome,[14],inactive
same,potentiation,[15],11.3% (active)
same,outcome,[16],inactive
same,outcome,[17],inactive
CC(=O)Nc1ccc(CN2CCCC(CO)(Cc3ccccc3C)C2)cc1 (stereo not given),outcome,[1],inactive
same,outcome,[2],inactive
same,outcome,[3],inactive
same,outcome,[4],inactive
same,outcome,[5],inactive
same,outcome,[6],inactive
same,outcome,[7],inactive
same,outcome,[8],inactive
same,outcome,[9],inactive
same,outcome,[10],inactive
same,outcome,[11],inactive
same,outcome,[12],inactive
same,outcome,[13],inactive
same,outcome,[14],inactive
same,outcome,[15],inactive
same,outcome,[16],inactive
same,outcome,[17],inactive
O=[N+]([O-])c1cc([N+](=O)[O-])c2oc(-c3ccccc3)c(Br)c2c1O,outcome,[1],inactive
same,outcome,[2],inactive
same,outcome,[3],inactive
same,outcome,[4],inactive
same,outcome,[5],inactive
same,outcome,[6],inactive
same,outcome,[7],inactive
same,outcome,[8],inactive
same,outcome,[9],inactive
same,outcome,[10],inactive
same,outcome,[11],inactive
same,outcome,[12],inactive
same,outcome,[13],inactive
same,outcome,[14],inactive
same,outcome,[15],inactive
same,outcome,[16],inactive
same,outcome,[17],inactive
CC(C)Cn1c(CN2CCN(C)C(CCO)C2)nc2ccccc21 (stereo not given),outcome,[1],inactive
same,outcome,[2],inactive
same,outcome,[3],inactive
same,outcome,[4],inactive
same,outcome,[5],inactive
same,outcome,[6],inactive
same,outcome,[7],inactive
same,outcome,[8],inactive
same,outcome,[9],inactive
same,outcome,[10],inactive
same,outcome,[11],inactive
same,outcome,[12],inactive
same,outcome,[13],inactive
same,outcome,[14],inactive
same,outcome,[15],inactive
same,outcome,[16],inactive
same,outcome,[17],inactive
Cc1cc(C)cc(N(CC(=O)Nc2ccc(C)cc2Cl)S(=O)(=O)c2c(C)[nH]c(=O)[nH]c2=O)c1,outcome,[1],inactive
same,outcome,[2],inactive
same,outcome,[3],inactive
same,potentiation,[4],23% (active)
same,outcome,[5],inactive
same,outcome,[6],inactive
same,outcome,[7],inactive
same,outcome,[8],inactive
same,outcome,[9],inactive
same,outcome,[10],inactive
same,outcome,[11],inactive
same,outcome,[12],inactive
same,outcome,[13],inactive
same,outcome,[14],inactive
same,potentiation,[15],78.6% (active)
same,outcome,[16],inactive
same,outcome,[17],inactive
